From PubChem BioAssay AID1159580 (chemical genetic matrix, 2015)
Where “and” joins values, the source holds several entries; their conditions need not be identical. Identical values can stand only once. Among all 5,500 compounds or so, about 2,000 (36%) were called active. Another 18% or so got no clear call; they are omitted. No stated cut-off is given here; in the data, active means normalized growth mostly below about 0.91 (no sharp cut-off); inconclusive means no clear call, values can overlap the other calls; inactive means mostly above about 0.92. Some of the results follow.

Assay: chemical genetic growth profiling, strain panel (AID 1159580);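 further: tested at 20 µM; growth read once vehicle control cultures reached saturation at 30 °C; 1 = growth at the plate median or of vehicle wells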
Conditions: S. cerevisiae deletion strains, growth OD

Measured: normalized growth

CC(=O)O[C@H]1CC[C@]2(C)C3CC[C@@]4(C)C(CC5O[C@@]6(CCC(C)CO6)[C@@H](C)C54)C3CC[C@@H]2C1 (stereo not given in full)
inactive: locus YAL021C, strain ccr4, stronger effect = lower value 1.02 | locus YAL026C, strain drs2, stronger effect = lower value 1.02 | locus YAL030W, strain snc1, stronger effect = lower value 1.01 | locus YBL061C, strain skt5, stronger effect = lower value 1.01 | locus YBR009C, strain hhf1, stronger effect = lower value 1.03 | locus YBR021W, strain FUR4, stronger effect = lower value 0.996 | locus YBR023C, strain chs3, stronger effect = lower value 1.01 | locus YBR171W, strain sec66, stronger effect = lower value 1.03 | locus YBR229C, strain ROT2, stronger effect = lower value 0.99 | locus YBR231C, strain swc5, stronger effect = lower value 1 | locus YBR279W, strain paf1, stronger effect = lower value 1.01 | locus YCL011C, strain gbp2, stronger effect = lower value 1 | locus YCL016C, strain dcc1, stronger effect = lower value 1.01 | locus YCL029C, strain bik1, stronger effect = lower value 0.993 | locus YCL069W, strain vba3, stronger effect = lower value 1.02 | locus YCR088W, strain abp1, stronger effect = lower value 1.02 | locus YDL005C, strain med2, stronger effect = lower value 1.03 | locus YDL035C, strain GPR1, stronger effect = lower value 1.03 | locus YDL040C, strain nat1, stronger effect = lower value 1 | locus YDL074C, strain BRE1, stronger effect = lower value 1.02 | locus YDL101C, strain DUN1, stronger effect = lower value 0.986 | locus YDL185W, strain tfp1, stronger effect = lower value 0.986 | locus YDL192W, strain arf1, stronger effect = lower value 0.997 | locus YDR001C, strain nth1, stronger effect = lower value 1.01 | locus YDR069C, strain doa4, stronger effect = lower value 1.01 | locus YDR101C, strain arx1, stronger effect = lower value 0.992 | locus YDR137W, strain rgp1, stronger effect = lower value 1.04 | locus YDR159W, strain sac3, stronger effect = lower value 1.01 | locus YDR162C, strain NBP2, stronger effect = lower value 1.02 | locus YDR195W, strain ref2 1.03 | locus YDR297W, strain sur2, stronger effect = lower value 1 | locus YDR318W, strain mcm21, stronger effect = lower value 0.997 | locus YDR334W, strain swr1, stronger effect = lower value 1.03 | locus YDR335W, strain msn5, stronger effect = lower value 1.02 | locus YDR388W, stronger effect = lower value 0.991 | locus YDR392W, strain spt3, stronger effect = lower value 1.03 | locus YDR502C, strain sam2, stronger effect = lower value 0.977 | locus YEL003W, strain gim4, stronger effect = lower value 1.03 | locus YEL037C, strain rad23, stronger effect = lower value 1.02 | locus YEL061C, strain CIN8 (second series), stronger effect = lower value 1.05 | locus YEL061C, strain CIN8, stronger effect = lower value 1 | locus YER015W, strain faa2, stronger effect = lower value 1.01 | locus YER016W, strain bim1, stronger effect = lower value 1 | locus YER110C, stronger effect = lower value 0.991 | locus YER111C, strain swi4, stronger effect = lower value 1.02 | locus YER155C, strain BEM2 (second series), stronger effect = lower value 1.04 | locus YER155C, strain BEM2, stronger effect = lower value 0.975 | locus YER167W, strain BCK2, stronger effect = lower value 0.998 | locus YFR010W, strain ubp6, stronger effect = lower value 1.01 | locus YGL078C, strain dbp3, stronger effect = lower value 0.98 | locus YGL167C, strain pmr1, stronger effect = lower value 1 | locus YGL173C, strain kem1, stronger effect = lower value 1.01 | locus YGL227W, strain vid30, stronger effect = lower value 1.02 | locus YGL240W, strain doc1, stronger effect = lower value 1.02 | locus YGL248W, strain PDE1, stronger effect = lower value 0.985 | locus YGL253W, strain hxk2, stronger effect = lower value 1.01 | locus YGR135W, strain pre9, stronger effect = lower value 0.97 | locus YGR229C, strain SMI1, stronger effect = lower value 1.08 | locus YGR252W, strain gcn5, stronger effect = lower value 0.949 | locus YHR013C, strain ard1, stronger effect = lower value 1.01 | locus YHR027C, strain rpn1, stronger effect = lower value 1.02 | locus YHR030C, strain SLT2, stronger effect = lower value 0.989 and 0.998 | locus YHR079C, strain IRE1 (second series), stronger effect = lower value 0.989 | locus YHR079C, strain IRE1, stronger effect = lower value 1.01 | locus YHR094C, strain hxt1, stronger effect = lower value 0.996 | locus YHR129C, strain ARP1, stronger effect = lower value 0.996 | locus YHR142W, strain chs7, stronger effect = lower value 1.03 | locus YHR200W, strain rpn10, stronger effect = lower value 0.989 | locus YIL066C, strain RNR3, stronger effect = lower value 1.01 | locus YIL073C, strain SPO22, stronger effect = lower value 1.06 | locus YIL125W, strain kgd1, stronger effect = lower value 1 | locus YIR030C, strain dcg1, stronger effect = lower value 0.992 | locus YJL092W, strain hpr5, stronger effect = lower value 1.03 | locus YJL095W, strain BCK1 (second series), stronger effect = lower value 1 | locus YJL095W, strain BCK1, stronger effect = lower value 0.987 and 1.01 | locus YJL115W, strain asf1, stronger effect = lower value 1.01 | locus YJL129C, strain trk1, stronger effect = lower value 1.03 | locus YJL134W, strain LCB3, stronger effect = lower value 0.987 | locus YJL154C, strain vps35, stronger effect = lower value 1.01 | locus YJL164C, strain tpk1, stronger effect = lower value 1.01 | locus YJL166W, strain qcr8, stronger effect = lower value 1.01 | locus YJL168C, strain set2, stronger effect = lower value 0.993 | locus YJL187C, strain SWE1 (second series), stronger effect = lower value 0.975 | locus YJL187C, strain SWE1, stronger effect = lower value 1.01 | locus YJR043C, strain POL32, stronger effect = lower value 1.01
